# “And” between values parts separate entries of the source, which are not always exact repeats. Equal values may be shown once. ± gives the standard deviation of the averaged measurements.
# Test system: iBMDM (immortalised mouse bone-marrow-derived macrophages), LPS-stimulated
# Experiment: mitochondrial superoxide (MitoSOX fluorescence) fold increase over unstimulated control; higher = more LPS-induced mitochondrial ROS (less inhibition)
# Conditions: inhibitor concentration: 500 nM; LPS: 100 ng/ml; time after LPS: 1 h
# How it was run: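 Mitochondrial superoxide was expressed as fold induction over untreated macrophages. Immortalised mouse bone-marrow-derived macrophages were pretreated with kinase inhibitors (500 nM) for 30 min, loaded with 1 μM MitoSox for 10 min and stimulated with LPS (100 ng/ml). MitoSox fluorescence (excitation 510 nm, emission 580 nm) was read hourly over 4 h, and the three replicates were averaged.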
row,Structure (SMILES),mitochondrial superoxide
1,Cc1cc(C(C)Nc2ccccc2)c2nc(N3CCOCC3)cc(=O)n2c1 (configuration not stated),1.51 ± 0.032
2,Cc1cnc(NC(=O)Nc2cc(Br)c(C)cc2OC[C@@H]2CNCCO2)cn1,1.116 ± 0.011
3,O=c1cc(N2CCOCC2)oc2c(-c3ccccc3)cccc12,1.36 ± 0.075
4,CC(C)CC(=O)Nc1n[nH]c2c1CN(C(=O)C1CCN(C)CC1)C2(C)C,1.08 ± 0.049
5,CC(C)(C)n1nc(-c2ccc(Cl)cc2)c2c(N)ncnc21,1.11 ± 0.019
6,"Nc1cc(C(F)(F)F)c(-c2cc(N3CCOCC3)nc(N3CCOCC3)n2)cn1 [BKM120 (NVP-BKM120, Buparlisib)]",1.33 ± 0.034
7,Cc1cc(CN2CCN(c3c(Br)cnc4nc(-c5ccc(N6CCN(C)CC6)cc5)[nH]c34)CC2)no1,1.27 ± 0.038
8,COc1c(C)c(C(=O)c2ccc(N)c(C(=O)O)c2)n2ccccc12,1.19 ± 0.076
9,CCc1ccc(/C=C2/SC(=S)NC2=O)cc1,1.137 ± 0.0067
10,Cc1[nH]c(/C=C2\C(=O)Nc3ccc(S(=O)(=O)N(C)c4cccc(Cl)c4)cc32)c(C)c1C(=O)N1CCN(C)CC1,1.33 ± 0.11
11,CC1(COc2ccc3c(c2)ncn3-c2ccc3cccc(N4CCC(N)CC4)c3n2)COC1,1.04 ± 0.1
12,COc1cc2c(Oc3ccc4[nH]c(C)cc4c3F)ncnc2cc1OCCCN1CCCC1 [Cediranib (AZD2171)],1.65 ± 0.088
13,O=C1NC(=O)/C(=C/c2ccc(-c3ccc(F)cc3O)o2)S1,1.4 ± 0.16
14,Cc1c(Cn2c(C)nc3c(C(=O)O)cc(N4CCOCC4)cc32)cccc1C(F)(F)F,1.394 ± 0.013
15,Cc1cc(C)nc(NS(=O)(=O)c2ccc(NC(=S)NC(=O)COc3ccc(Br)cc3Cl)cc2)n1,1.42 ± 0.087
16,COc1cc2/c(=N/c3ccc(Br)cc3F)nc[nH]c2cc1OCC1CCN(C)CC1 [Vandetanib (ZD6474)],1.57 ± 0.036
17,COC(=O)Nc1ccc(-c2nc(N3CCOCC3)c3cnn(C4CCN(C(=O)OC)CC4)c3n2)cc1,1.14 ± 0.026
18,FC(F)c1nc2ccccc2n1-c1nc(N2CCOCC2)nc(N2CCOCC2)n1,1.53 ± 0.029
19,CCS(=O)(=O)c1cccc(-c2cc(C(=O)NC3CCN(C)CC3)c(C)c3[nH]c4ncc(C)cc4c23)c1,1.31 ± 0.05

row,Structure (SMILES),mitochondrial superoxide
1,Oc1cccc(-c2nc(N3CCOCC3)c3oc4ncccc4c3n2)c1,1.61 ± 0.025
2,Cn1c(=O)c(F)c(Nc2ccc(I)cc2F)c2c(=O)n(C[C@@H](O)CO)cnc21,1.36 ± 0.021
3,CC[C@@H]1C(=O)N(C)c2cnc(Nc3ccc(C(=O)NC4CCN(C)CC4)cc3OC)nc2N1C1CCCC1,1.14 ± 0.063
4,NC(=O)c1ccc(N(C(N)=O)c2c(F)cccc2F)nc1-c1ccc(F)cc1F,1.2 ± 0.026
5,NC1(c2ccc(-c3nc4ccn5c(=O)[nH]nc5c4cc3-c3ccccc3)cc2)CCC1,1.26 ± 0.036
6,COc1ccc2c(c1)c(C1=C(c3c[nH]c4ccccc34)C(=O)NC1=O)cn2CCCN(C)C,1.23 ± 0.056
7,FC(F)(F)c1ccc(/C=C/c2nc(COc3ccc(CCCCn4ccnn4)cc3)co2)cc1 [Mubritinib (TAK 165)],1.06 ± 0.033
8,O=C(Nc1cc(C(F)(F)F)cc(C(F)(F)F)c1)c1cc(Cl)ccc1O,0.988 ± 0.04
9,COc1cc(Nc2ncc(F)c(Nc3ccc4c(n3)N(COP(=O)(O)O)C(=O)C(C)(C)O4)n2)cc(OC)c1OC [Fostamatinib (R788)],1.29 ± 0.026
10,Cc1nc(Nc2ncc(C(=O)Nc3c(C)cccc3Cl)s2)cc(N2CCN(CCO)CC2)n1 [Dasatinib],1.51 ± 0.022
11,N#CC[C@H](C1CCCC1)n1cc(-c2ncnc3[nH]ccc23)cn1,1.19 and 1.09
12,CO[C@H]1C[C@@H]2CC[C@@H](C)[C@@](O)(O2)C(=O)C(=O)N2CCCC[C@H]2C(=O)O[C@H]([C@H](C)C[C@@H]2CC[C@@H](OCCO)[C@H](OC)C2)CC(=O)[C@H](C)/C=C(\C)[C@@H](O)[C@@H](OC)C(=O)[C@H](C)C[C@H](C)/C=C/C=C/C=C/1C [Everolimus (RAD001)],1.37 ± 0.055
13,CCc1cc(Nc2nccc(-c3c(-c4ccc(OC)c(C(=O)Nc5c(F)cccc5F)c4)nc4ccccn34)n2)c(OC)cc1N1CCC(N2CCN(S(C)(=O)=O)CC2)CC1,1.3 ± 0.016
14,CCOc1ccn(-c2ccc(F)cc2)c(=O)c1C(=O)Nc1ccc(Oc2ccnc(N)c2Cl)c(F)c1,1.25 ± 0.045
15,NC(=O)c1cccc(-c2cc(Nc3ccc(OC(F)(F)F)cc3)ncn2)c1,1.14 ± 0.054
16,COc1ccc(COc2cc3oc(=O)c4cc(C(C)O)ccc4c3cc2OC)cc1 (configuration not stated) [Palomid 529 (P529)],1.1 ± 0.049
17,CC(C)(C#N)c1ccc(N2C(=O)OCc3cnc4ccc(-c5cnc6ccccc6c5)cc4c32)cc1,1.4 ± 0.039
18,O=c1c(-c2ccc(O)cc2)coc2cc(O)cc(O)c12 [Genistein],1.22 ± 0.079

# Source: the supplement of paper PMC7393113
